# In the OligoGym collection:
# Biological target: ETFB
# Assay: pooled miR-30 sensor sort-seq; sequence = guide strand
# Conditions: shRNA
# Note: reference of the scale not given here.
row,Sequence,sensor-assay potency score (higher = more potent)
1,ATCACCTCGATCTTCTTCTTCT,-0.543
2,TCCCGCTCCACTTTCAACTTGT,-0.247
3,TCAGCTGTCACCACAGCTGGCA,-0.558
4,TCGGTCTGCACCCATGGCCAGG,-1.71
5,TCTCCTTGAGCCGCACAGCCTC,-1.05
6,TTGGGCAGCGTGGCGTAGCGGG,-1.13
7,TCGTCTCCTGGCACTGTGCAGG,-1.37
8,TTCTTCTTGGCTTTCATGATGT,-0.521
9,TTCTCCTTCTCTGCCAGCTTGG,-1.27
10,AAGCGTTCTGCTTCTGCTGGGG,-0.0454
11,AATCCAGCTGTCATCTGCCCTG,-0.828
12,TTTCAACTTGTCCCCCTCCAGC,-1.21
13,TGGAGGTCAGGTCCACACCCAG,-1.98
14,ACAGTCATCATCGATGGCCTGT,-0.63
15,TTCTTGGCTTTCATGATGTTGG,-0.962
16,AAGAAATCCAGCTGTCATCTGC,0.386
17,TTGATCACCTCGATCTTCTTCT,0.521
18,TTGGCTTTCATGATGTTGGGCA,0.503
19,TCTGGTTACAGTCATCATCGAT,-0.57
20,TTCATGGAGTGCTTCACACCAT,0.145
21,ACACTGATCACAGAGAGCTTGG,-0.751
22,TCCACTTTCAACTTGTCCCCCT,-0.169

# Biological target: ETS1
# Assay: as above
# Conditions: shRNA
row,Sequence,sensor-assay potency score (higher = more potent)
1,ATAGCTAATGAAGTAATCCGAG,-0.147
2,TAGCTAATGAAGTAATCCGAGG,-1.48
3,TTGATATGGTTTCACATCCTCT,-1.06
4,TAGTCCTCTGAGTCGAAGCTGT,-0.809
5,TGAGACATCATTTCTTTGCTGC,0.679
6,TTTGATAGCAAAGTAGTCATTC,-0.303
7,TTGTTTGATAGCAAAGTAGTCA,-0.385
8,TATCGTAGCTCTCTATGCTTTC,-0.783
9,TTTTCCGTCTTGATGATGGTGA,-0.268
10,TGAAAGTAGCTTTTAATGCTTG,-0.0896
11,ATCTGCACATTCCATATCCGGG,-1.42
12,TTTATCAGTGAGTAATTCCAGA,-0.449
13,TTTCACATCCTCTTTCTGCAGG,-0.259
14,TATGCTTTCAAAAGAGTCCTGG,0.343
15,TAGAGTGATAGGTAAATAGTTC,-0.916
16,TTTTGTCGTAATAGTAGCGTAG,-0.397
17,AAGACTGACAGGATTTATCAGT,-0.516
18,TTCTGCAAGGTGTCTGTCTGGA,0.532
